We go through ten targets from the supplement of paper PMC3616981.

± gives the standard deviation of the averaged measurements.

Compound in this assay: CC(C)c1cccc(C(C)C)c1N1C(=O)c2ccc(O)cc2C1=O
Put plainly: BioMAP readout fold decrease vs vehicle (vehicle/treated); higher = stronger decrease of the readout vs vehicle (values <1 mean increase). The procedure: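 BioSeek BioMAP human primary cell (co-)culture systems (3C, 4H, LPS, SAg, BE3C, CASM3C, hDFCGF, KF3CT) treated with 5HPP-33 at 1.48, 4.44, 13.3 and 40 µM. Read-outs are protein levels by ELISA, proliferation and SRB total protein. Duplicate rows per assay are averaged as replicates. Tested in ToxCast Phase II for this study; exposure time not stated.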
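Note: Co-cultures of keratinocytes, bronchial epithelial and smooth muscle cells, fibroblasts, HUVECs and PBMCs under stimuli like LPS, TNF-α, IFN-γ, IL-1β, TGF-β or EGF, SRB reflecting cytotoxicity.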

Regarding 3C_MIG, the “BioMAP readout fold decrease” value runs as follows: (1.48 µM) 1.004 ± 0.0083; (4.44 µM) 1.01 ± 0.0047; (13.3 µM) 1 ± 0.012; (40 µM) 1.09 ± 0.016.
For the target SAg_MCP1, the “BioMAP readout fold decrease” value (1.48 µM) came to 1.08 ± 0.023, the “BioMAP readout fold decrease” value (4.44 µM) worked out at 0.997 ± 0.021, the “BioMAP readout fold decrease” value (13.3 µM) stood at 0.892 ± 0.0095 and the “BioMAP readout fold decrease” value (40 µM) is 4.61 ± 0.68.
Consider 4H_MCP1, for which the “BioMAP readout fold decrease” value runs as follows: (1.48 µM) 1.01 ± 0.026; (4.44 µM) 0.699 ± 0.023; (13.3 µM) 0.623 ± 0.0095; (40 µM) 1.43 ± 0.071.
Taken in the same sequence, the figures for BE3C_hLADR were 0.985 ± 0.037, 1.17 ± 0.015, 1.72 ± 0.043 and 2.97 ± 0.053.
Turning to CASM3C_SAA, the “BioMAP readout fold decrease” value runs as follows: (1.48 µM) 1.02 ± 0.09; (4.44 µM) 1.12 ± 0.018; (13.3 µM) 1.094 ± 0.0048; (40 µM) 1.72 ± 0.1.
Taken in the same sequence, the figures for LPS_MCP1 were 1.03 ± 0.028, 1.01 ± 0.012, 1.02 ± 0.016 and 2.69 ± 0.19.
As for LPS_MCSF, the “BioMAP readout fold decrease” value was found to be 1.081 ± 0.0067 (1.48 µM), 1.32 ± 0.11 (4.44 µM), 1.686 ± 0.0043 (13.3 µM) and 2.21 ± 0.14 (40 µM).
Turning to 4H_Pselectin, the “BioMAP readout fold decrease” value by setting is: (1.48 µM) 0.965 ± 0.074; (4.44 µM) 1.09 ± 0.095; (13.3 µM) 1.56 ± 0.019; (40 µM) 1.75 ± 0.032.
For 3C_IL8, the “BioMAP readout fold decrease” value was 0.994 ± 0.019 (1.48 µM), 0.925 ± 0.011 (4.44 µM), 0.7655 ± 0.0039 (13.3 µM) and 1.132 ± 0.0075 (40 µM).
Taken in the same sequence, the figures for BE3C_TGFb1 were 1.05 ± 0.079, 1.09 ± 0.061, 1.117 ± 0.0036 and 1.32 ± 0.1.
